PubChem BioAssay AID1259418 (Broad Institute, 2018)
In all, about 3,400 compounds went through this assay and about 840 (25%) were called active. Not shown: some 11% with an inconclusive outcome. A selection follows. Results with a measured potency or affinity are listed apart. Unmarked numbers belong to inactive results.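 Rule for the calls: active = fitted half-maximal concentration of signal decrease at or below twice the sample's top tested concentration; inconclusive = flat curve between -70 and -30 percent, or poor fit; inactive = flat within 30 percent, signal rise, or potency above limit.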

Experiment: T. gondii growth inhibition with IFN-gamma, dose response, cell-based, ME49Luc, HeLa, luciferase, 72 h (AID 1259418)
Conditions: T. gondii ME49Luc in IFN-y HeLa, active compounds read low, -100% = high-dose IFN-γ control wells

SMILES: Cn1nccc1C(=O)N1CCC2(CC1)Nc1cc(F)ccc1-n1cccc12
- max activity (at 19.5 µM unless noted): -9.01%

SMILES: c1csc(-c2cc(NC3CCNCC3)nc3[nH]ccc23)n1
- max activity (at 19.5 µM unless noted): 35.6% [at 5 µM]

SMILES: Fc1cccc(CSc2nc(Nc3ccc4c(c3)OCO4)c3ccccc3n2)c1
- max activity (at 19.5 µM unless noted): 11.5%

SMILES: COc1cc(Nc2nc(SCc3ccccc3Cl)nc3ccccc23)cc(OC)c1OC
- max activity (at 19.5 µM unless noted): 11% [at 0.68 µM]

SMILES: Fc1ccc(Nc2nc(SCc3ccccc3F)nc3ccccc23)cc1
- max activity (at 19.5 µM unless noted): 12.5%

SMILES: Clc1ccc(CSc2nc(Nc3ccc4c(c3)OCO4)c3ccccc3n2)cc1
- max activity (at 19.5 µM unless noted): 5.7% [at 2.6 µM]

SMILES: CCc1ccc(-c2noc(-c3nnn(Cc4nc(-c5ccccc5)oc4C)c3C)n2)cc1
- max activity (at 19.5 µM unless noted): 20.7%

SMILES: Cc1ccc(NC(=O)Nc2ccc(-c3nc(-c4ccc(C)cc4C)co3)cc2)cc1
- max activity (at 19.5 µM unless noted): 46.2%

SMILES: Cc1ccc(CNC2=NCCNC23CCN(S(=O)(=O)c2ccc(CC(C)C)cc2)CC3)cc1
- max activity (at 19.5 µM unless noted): 13.1% [at 10 µM]

SMILES: CC(C)Cc1ccc(S(=O)(=O)N2CCC3(CC2)NCCN=C3NCc2cc(F)cc(F)c2)cc1
- max activity (at 19.5 µM unless noted): 20.3%

SMILES: Cc1ccccc1CNC1=NCCNC12CCN(S(=O)(=O)c1ccc(CC(C)C)cc1)CC2
- max activity (at 19.5 µM unless noted): 13.3% [at 2.6 µM]

SMILES: COc1ccc(NC(=O)N2CCc3nc(-c4ccccc4)sc3C2)cc1OC
- max activity (at 19.5 µM unless noted): -8.38% [at 0.35 µM]

SMILES: Cc1nc(OCC(=O)Nc2ccc(Br)cc2)c2ccccc2n1
- max activity (at 19.5 µM unless noted): 28% [at 1.35 µM]

SMILES: Cc1ccc(C)c(NC(=O)COc2nc(C)nc3ccccc23)c1
- max activity (at 19.5 µM unless noted): 15.8% [at 10 µM]

SMILES: N#CCSC1=Nc2ccccc2C2=NC(CCC(=O)NCc3ccccc3)C(=O)N12 (stereo unspecified)
- max activity (at 19.5 µM unless noted): 72.9%

SMILES: CCOc1ccc(-c2nc(CN3CCN(C(=O)Nc4cc(C)ccc4C)CC3)c(C)o2)cc1
- max activity (at 19.5 µM unless noted): -22.4%

SMILES: Cc1nc(OCC(=O)Nc2ccccc2Cl)c2ccccc2n1
- max activity (at 19.5 µM unless noted): 28.8% [at 0.35 µM]

SMILES: CCc1nc(OCC(=O)Nc2cc(OC)cc(OC)c2)c2ccccc2n1
- max activity (at 19.5 µM unless noted): 14.7% [at 0.68 µM]

SMILES: COc1ccc(-c2nc(Cn3nnc(-c4nc(-c5cccnc5)no4)c3C)c(C)o2)cc1
- max activity (at 19.5 µM unless noted): 6.33% [at 5 µM]

SMILES: Cc1nc(OCC(=O)Nc2cccc(C)c2C)c2ccccc2n1
- max activity (at 19.5 µM unless noted): 9.02% [at 0.16 µM]

SMILES: Cc1nc(CCNC(=O)[C@H]2CCCN2S(=O)(=O)c2ccccc2C)cs1
- max activity (at 19.5 µM unless noted): 12.4% [at 10 µM]

SMILES: Cc1c(S(=O)(=O)N2CCC[C@@H]2C(=O)NCCc2csc(-c3ccccc3)n2)cnn1C(F)F
- max activity (at 19.5 µM unless noted): 5.67% [at 2.6 µM]

SMILES: Cc1nc(CCNC(=O)[C@H]2CCCN2S(=O)(=O)c2ccc(F)cc2)cs1
- max activity (at 19.5 µM unless noted): 18.1% [at 1.35 µM]

SMILES: Cc1nc(CCNC(=O)[C@H]2CCCN2S(=O)(=O)c2ccc(C)c(C)c2)cs1
- max activity (at 19.5 µM unless noted): 15.2% [at 10 µM]

SMILES: Cc1ccc(S(=O)(=O)N2CCC[C@@H]2C(=O)NCCc2csc(C)n2)cc1
- max activity (at 19.5 µM unless noted): 7.86% [at 10 µM]

SMILES: O=C(NCCc1csc(-c2ccccc2)n1)[C@H]1CCCN1S(=O)(=O)c1cccc(F)c1
- max activity (at 19.5 µM unless noted): -25.4% [at 1.35 µM]

SMILES: Cc1nc(CCNC(=O)[C@H]2CCCN2S(=O)(=O)c2ccc(Cl)cc2)cs1
- max activity (at 19.5 µM unless noted): 23.5% [at 0.16 µM]

SMILES: CCc1ccc(S(=O)(=O)N2CCc3nc(-c4cccc(OC)c4)sc3C2)cc1
- max activity (at 19.5 µM unless noted): -5.58% [at 5 µM]

SMILES: Cc1cccc(-n2ncc3c(NC4CCCCCCCCCCC4)ncnc32)c1
- max activity (at 19.5 µM unless noted): 22.5% [at 10 µM]

SMILES: CCOC(=O)c1cccc(NC(=O)Nc2ccc(-c3nc(-c4ccccc4)co3)cc2)c1
- max activity (at 19.5 µM unless noted): 14.5% [at 0.16 µM]

SMILES: COc1ccccc1-c1nc(Cn2nnc(-c3nc(-c4ccc(F)cc4)no3)c2C)c(C)o1
- max activity (at 19.5 µM unless noted): 9.82% [at 0.16 µM]

SMILES: CS(=O)(=O)N1CCO[C@@H]2CN(C(=O)Cc3ccccn3)CC[C@H]2C1
- max activity (at 19.5 µM unless noted): -7.92% [at 0.3 µM]

SMILES: COc1ccc(-c2nc(Cn3nnc(-c4nc(-c5ccc(OC(C)C)cc5)no4)c3C)c(C)o2)cc1
- max activity (at 19.5 µM unless noted): 11.3% [at 0.35 µM]

SMILES: COc1cccc(NC(=O)Nc2ccc(-c3nc(-c4cccc(Br)c4)co3)cc2)c1
- max activity (at 19.5 µM unless noted): 13.3%

SMILES: Cc1ccc(C(=O)Nc2c(C(=O)N3CCCC3)[nH]c3ccc(C)cc23)cc1
- max activity (at 19.5 µM unless noted): 49.7% [at 10 µM]

SMILES: CCC(C)NC(=O)Cn1c(=O)c(S(=O)(=O)c2ccccc2)cc2cc(C)ccc21 (stereo unspecified)
- max activity (at 19.5 µM unless noted): -4.98% [at 10 µM]

SMILES: Cc1cc(C)cc(C(=O)N2CCC[C@@H]2C(=O)NCCc2csc(-c3ccccc3)n2)c1
- max activity (at 19.5 µM unless noted): -12.7%

SMILES: CCc1ccc(S(=O)(=O)N2CCC[C@@H]2C(=O)NCCc2csc(C)n2)cc1
- max activity (at 19.5 µM unless noted): -9.49% [at 0.35 µM]

SMILES: Cc1cc(C)c(S(=O)(=O)N2CCC[C@@H]2C(=O)NCCc2csc(-c3ccccc3)n2)cc1C
- max activity (at 19.5 µM unless noted): -22.5%

SMILES: CC(C)(C)c1ccc(S(=O)(=O)N2CCC[C@@H]2C(=O)NCCc2csc(-c3ccccc3)n2)cc1
- max activity (at 19.5 µM unless noted): -14.7% [at 0.16 µM]

SMILES: Cc1nc(CCNC(=O)[C@H]2CCCN2S(=O)(=O)c2ccc(Cl)s2)cs1
- max activity (at 19.5 µM unless noted): 12.6% [at 0.16 µM]

SMILES: O=C(NCCc1csc(-c2ccccc2)n1)[C@H]1CCCN1S(=O)(=O)c1cccc(Cl)c1
- max activity (at 19.5 µM unless noted): -25.7%

SMILES: COc1ccc(CNC(=O)Nc2ccc(-c3nc(-c4ccc(C)cc4C)co3)cc2)cc1
- max activity (at 19.5 µM unless noted): 20.3% [at 1.35 µM]

SMILES: Cc1oc(-c2ccccc2)nc1CSc1nc2c(c(=O)[nH]1)CN(Cc1ccc(F)cc1)CC2
- max activity (at 19.5 µM unless noted): 22.6% [at 0.35 µM]

SMILES: Cc1ccc(-c2coc(-c3ccc(NC(=O)C4CCCCC4)cc3)n2)cc1
- max activity (at 19.5 µM unless noted): 55.5%

SMILES: Cc1ccc(-c2coc(-c3ccc(NC(=O)c4cccc(C)c4)cc3)n2)cc1
- max activity (at 19.5 µM unless noted): 70.3% [at 10 µM]

SMILES: Cc1ccc(-c2nc(Cn3nnc(-c4nc(-c5ccccc5Br)no4)c3C)c(C)o2)cc1
- max activity (at 19.5 µM unless noted): -6.98% [at 5 µM]

SMILES: Cc1ccccc1C(=O)N1CSC[C@@H]1C(=O)NCCc1csc(-c2ccccc2)n1
- max activity (at 19.5 µM unless noted): -16.3%

SMILES: COc1ccccc1-c1noc(C2CCCN2C(=O)Cc2c[nH]c3ccccc23)n1 (stereo unspecified)
- max activity (at 19.5 µM unless noted): -7.96% [at 0.35 µM]

SMILES: COc1ccccc1-c1noc(C2CCCN2C(=O)c2ccc3cc[nH]c3c2)n1 (stereo unspecified)
- max activity (at 19.5 µM unless noted): 14.5% [at 10 µM]

SMILES: CCn1nccc1C(=O)Nc1ccc2c(c1)CCC(=O)N2C
- max activity (at 19.5 µM unless noted): 24.4%

SMILES: COC[C@@H]1CN(CC2CC2)C[C@@]12CCN(CCc1ccccc1)C2
- max activity (at 19.5 µM unless noted): -8.78% [at 2.6 µM]

SMILES: CCOC(=O)CSc1nc(NCc2ccc(Cl)cc2)c2ccccc2n1
- max activity (at 19.5 µM unless noted): 29.6%

SMILES: CCOC(=O)C1CCN(c2nc(-c3ccc(Cl)cc3)nc3ccccc23)CC1
- max activity (at 19.5 µM unless noted): 17% [at 0.35 µM]

SMILES: O=C(Cn1c(=O)c(S(=O)(=O)c2ccccc2)cc2ccccc21)NCc1ccccc1
- max activity (at 19.5 µM unless noted): -8.55% [at 2.6 µM]

SMILES: O=C(NC1CCCC1)N1[C@@H]2CNC[C@H]1C2c1ccc(-c2cccnc2)cc1 (stereo partly specified)
- max activity (at 19.5 µM unless noted): 19.4%

SMILES: c1ccc(-c2ccc([C@H]3[C@H]4CNC[C@@H]3N4Cc3cc(-c4ccccc4)on3)cc2)cc1
- max activity (at 19.5 µM unless noted): 49.3% [at 10 µM]

SMILES: Cc1ccc2c(c1)cc(S(=O)(=O)c1ccccc1)c(=O)n2CC(=O)NC(C)C
- max activity (at 19.5 µM unless noted): -9.24% [at 0.16 µM]

SMILES: O=C(Nc1ccc(-c2nc(-c3cccc(Br)c3)co2)cc1)Nc1ccccc1F
- max activity (at 19.5 µM unless noted): 6.98%

SMILES: COc1ccccc1-c1nc(Cn2nnc(-c3nc(-c4cccnc4)no3)c2C)c(C)o1
- max activity (at 19.5 µM unless noted): 10.3% [at 0.16 µM]

SMILES: Cc1ccc2c(c1C)-n1cccc1C1(CCN(C(=O)C3CCCCC3)CC1)N2
- max activity (at 19.5 µM unless noted): -20.8% [at 0.16 µM]

SMILES: O=C(c1ccc(Cl)cc1)N1CCC2(CC1)Nc1ccc(Cl)cc1-n1cccc12
- max activity (at 19.5 µM unless noted): -6.42% [at 0.35 µM]

SMILES: O=C(CC1CCCC1)N1CCC2(CC1)Nc1ccc(Cl)cc1-n1cccc12
- max activity (at 19.5 µM unless noted): -10.7% [at 0.16 µM]

SMILES: Cc1ccc(C(=O)N2CCC3(CC2)Nc2ccc(Cl)cc2-n2cccc23)cc1
- max activity (at 19.5 µM unless noted): 8.29% [at 0.35 µM]

SMILES: CC(C)C(=O)N1CCC2(CC1)Nc1ccc(Cl)cc1-n1cccc12
- max activity (at 19.5 µM unless noted): 15.6% [at 0.68 µM]

SMILES: CCC(CC)C(=O)N1CCC2(CC1)Nc1ccc(Cl)cc1-n1cccc12
- max activity (at 19.5 µM unless noted): 9.15% [at 0.68 µM]

SMILES: COc1ccc(CC(=O)N2CCC3(CC2)Nc2ccc(Cl)cc2-n2cccc23)cc1
- max activity (at 19.5 µM unless noted): 5.66% [at 2.6 µM]

SMILES: O=C(CC1CCCCC1)N1CCC2(CC1)Nc1ccc(Cl)cc1-n1cccc12
- max activity (at 19.5 µM unless noted): 7.76% [at 0.35 µM]

SMILES: CCc1onc(C)c1C1CCCN1Cc1cn(CC)c2ccc(OC)cc12 (stereo unspecified)
- max activity (at 19.5 µM unless noted): -10.8% [at 0.35 µM]

SMILES: CSc1cccc(NC(=O)Nc2ccc(-c3nc(-c4ccccc4)co3)cc2)c1
- max activity (at 19.5 µM unless noted): 76%

SMILES: Fc1ccc(F)c(CN2[C@@H]3CNC[C@H]2C3c2ccc(-c3ccncc3)cc2)c1 (stereo partly specified)
- max activity (at 10 µM): 23.7%
- max activity (at 21 µM): 49%

SMILES: COc1ccc(CCC(=O)N2CCC3(CC2)Nc2ccc(C)c(C)c2-n2cccc23)cc1
- max activity (at 19.5 µM unless noted): -4.87% [at 0.68 µM]

SMILES: O=C(CC1N=C2c3ccccc3N=C(SCc3ccccc3Cl)N2C1=O)NCc1ccc2c(c1)OCO2 (stereo unspecified)
- max activity (at 19.5 µM unless noted): 24.9% [at 0.16 µM]

SMILES: Cc1ccc2[nH]cc(CCNC(=O)C3CCN(c4ccc(Cl)cc4)C3=O)c2c1 (stereo unspecified)
- max activity (at 19.5 µM unless noted): 23.3% [at 10 µM]

SMILES: CCc1ccc(N2CCC(C(=O)NCCc3c[nH]c4ccc(Cl)cc34)C2=O)cc1 (stereo unspecified)
- max activity (at 19.5 µM unless noted): -15.5% [at 0.16 µM]
